Measured values taken from PubChem BioAssay (NCI).
Compounds without any hit were thinned out: in the full panel of roughly 83,000, 20% have a hit.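 Negative percent growth values reflect cell death: -40 means 40% of the cells present at the start died, and -100 means all died.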 A number with no mark means an inactive call. Active and inactive are the calls of the source. How the source made its calls: active means growth percent below 10; inactive means the rest.

Legend:
Experiment in all cases: NCI-60 one-dose screen, 48 h (100 = growth as untreated, 0 = no growth, -100 = all killed)
Conditions in all cases: 10 µM unless noted
DU-145 prostate = test system: DU-145 prostate
K-562 leukemia = test system: K-562 leukemia
MALME-3M melanoma = test system: MALME-3M melanoma
MDA-MB-231 breast = test system: MDA-MB-231 breast
RXF 393 renal = test system: RXF 393 renal
SF-268 CNS = test system: SF-268 CNS
SF-295 CNS = test system: SF-295 CNS
SF-539 CNS = test system: SF-539 CNS
UACC-257 melanoma = test system: UACC-257 melanoma
M14 melanoma = test system: M14 melanoma
HCT-15 colon = test system: HCT-15 colon
HT29 colon = test system: HT29 colon
SNB-75 CNS = test system: SNB-75 CNS
SNB-19 CNS = test system: SNB-19 CNS
U251 CNS = test system: U251 CNS
PC-3 prostate = test system: PC-3 prostate
SK-MEL-5 melanoma = test system: SK-MEL-5 melanoma
LOX IMVI melanoma = test system: LOX IMVI melanoma
SK-MEL-28 melanoma = test system: SK-MEL-28 melanoma
UACC-62 melanoma = test system: UACC-62 melanoma

Row | SMILES | growth (DU-145 prostate) | growth (K-562 leukemia) | growth (MALME-3M melanoma) | growth (MDA-MB-231 breast) | growth (RXF 393 renal) | growth (SF-268 CNS) | growth (SF-295 CNS) | growth (SF-539 CNS) | growth (UACC-257 melanoma) | growth (M14 melanoma) | growth (HCT-15 colon) | growth (HT29 colon) | growth (SNB-75 CNS) | growth (SNB-19 CNS) | growth (U251 CNS) | growth (PC-3 prostate) | growth (SK-MEL-5 melanoma) | growth (LOX IMVI melanoma) | growth (SK-MEL-28 melanoma) | growth (UACC-62 melanoma)
1 | O=C1C(=O)N(Cc2ccc(-c3ccccc3)cc2)c2ccc(OC(F)(F)F)cc21 | 36.4% | 16.1% | 62.2% | 44.9% | 76.9% | 49.5% | 41.4% | -8.58% (active) | 72.7% | 44.8% | 10.3% | 9.07% (active) | 39.3% | 43.2% | 20.9% | 17.4% | 92.2% | 20.1% | 82.7% | 
2 | O=S(=O)(Nc1ccc(Cl)c(C(F)(F)F)c1)c1ccc(-c2cnc(C3CC3)o2)cc1 | 15.5% | 5.12% (active) | 28.7% | 15.6% | 8.55% (active) | 13.7% | 22.2% | -35.8% (active) | -0.635% (active) | 10.9% | 22.5% | 5.34% (active) | -2.82% (active) | 18.3% | 4.81% (active) | 4.35% (active) | 18.6% | 32.9% | 19.4% | -10.2% (active)
3 | CCNCCNc1cc(-c2ccc(C(F)(F)F)cc2)c(C#N)c2nc3ccccc3n12 | -95.1% (active) | -50.9% (active) | -78.1% (active) | -79.8% (active) | -93.9% (active) | -75.3% (active) | -72.5% (active) | -88% (active) | -80.2% (active) | -82.5% (active) | -75.4% (active) | -61.7% (active) | -95.5% (active) | -78.1% (active) | -87.1% (active) | -72.6% (active) | -91.8% (active) | -95.4% (active) | -86.4% (active) | 
4 | COc1ccc(-c2cc(-c3cc(OC)c(OC)c(OC)c3)c(C#N)c(=O)n2CCCCC(=O)NO)cc1 | 64.1% | 32.6% | 33.1% | 55.6% | 53.1% | 87.9% | 78.7% | 57.7% | 71.7% | 56.9% | 38.4% | 77.9% | 25.5% | 77.5% | 61.3% | 61% | 57.7% | 9.19% (active) | 76.8% | 
5 | O=C(O)CCN1C(=O)/C(=C/C(Cl)=C/c2ccccc2)SC1=S | 22.2% | 14.5% | 36.1% | 49.9% | -10.2% (active) | 26.5% | 51.5% | 10.2% | 33.3% | 10.3% | -50.3% (active) | 10.1% | 13.2% | 34.5% | 20.8% | 47% | 38.9% | -32.4% (active) | 13.9% | 16.1%
6 | O=C(c1ccccc1)c1ccc(C2CCCCC2)cc1 | 106% | 103% | 87.4% | 102% | 100% | 100% | 94.3% | 102% | 105% | 96.8% | 91.5% | 91.5% | 97.5% | 86.7% | 88.9% | 103% | 96.6% | 94.6% | 103% | 86.8%
7 | CCCC/C=C/[C@@H]1C[C@H]1CCO | 116% | 103% | 93.6% | 99.2% | 108% | 104% | 98.2% | 103% | 91.5% | 98.9% | 97.7% | 97.2% | 90.3% | 96.3% | 101% | 95.5% | 99.3% | 98.2% | 98.1% | 92.4%
8 | Cc1c(O)cc(-c2cnc(Nc3ccccc3)s2)c(O)c1C | 105% | 87.2% | 107% | 99.2% | 99.5% | 105% | 98.9% | 95% | 106% | 93.6% | 92.2% | 109% | 104% | 106% | 100% | 76% | 93.4% | 78.3% | 104% | 78.1%
9 | O=C(N/N=C/c1ccc(Cl)cc1)c1[nH]c2ccc(Cl)cc2c1-c1ccccc1 | -2.5% (active) | 39.3% | 62.3% | 9.64% (active) | 34.6% | 27.2% | -24.1% (active) | -0.139% (active) | 59.9% | 20.2% | 11.2% | 19.4% | 70.5% | 15.1% | 10.4% | 17.2% | -36.6% (active) | 19% | 93.3% | 30.7%
10 | O=C1/C(=C/c2cccc(F)c2)CN(C(=O)C(Cl)Cl)C/C1=C\c1cccc(F)c1 | -81.5% (active) | -9.05% (active) | -36.2% (active) | -63.7% (active) | -89.6% (active) | -29.6% (active) | -71.2% (active) | -98.6% (active) | -42.4% (active) | -69.7% (active) | -64.7% (active) | 1.62% (active) | -52.2% (active) | -88.2% (active) | -90.2% (active) | -77.8% (active) | -82.2% (active) | -92.1% (active) | -80.3% (active) | 
11 | Cc1cc(S(=O)(=O)/N=C(\N)n2nc(C)c(C)c2C)c(SCc2ccccc2)cc1Cl | 98.1% | 30.9% | 94.1% | 89.6% | 72.9% | 86.6% | 54.3% | 98.8% | 73.4% | 74.6% | 56.6% | 63.7% | 79.4% | 89.9% | 60.8% | 40.2% | 94.7% | 66.9% | 91.4% | 
12 | Cc1cc(=O)n(C(=O)Nc2ccccc2Cl)c2cc(O)ccc12 | 108% | 109% | 93% | 101% | 109% | 95.8% | 101% | 97.8% | 96.5% | 96.4% | 107% | 108% | 93.7% | 97% | 98.6% | 93.6% | 101% | 99.1% | 107% | 
13 | CC1CN(S(=O)(=O)c2oc(-c3ccc(Cl)cc3)nc2C#N)CC(C)O1 (stereo not given) | 97.7% | 4.49% (active) | 46.4% | 90.7% | 40.3% | 111% | 97.9% | 60.7% | 87.3% | 67.9% | -26.5% (active) | 58.5% | 91.1% | 97.5% | 89.6% | 90.2% | 92.7% | 8.2% (active) | 97.9% | 
14 | CCn1c(SCC(=O)N/N=C(\C)c2ccc(Cl)cc2)nc2c1c(=O)n(C)c(=O)n2C | 108% | 98% | 100% | 104% | 106% | 98% | 101% | 96.3% | 103% | 97.4% | 104% | 103% | 79.6% | 99.2% | 104% | 97.5% | 99.3% | 94.6% | 111% | 
15 | C#CCOc1cccc(Nc2ncnc3ccc(NC(=O)C=C)cc23)c1 | 24.1% | 46% | 60.8% | 54% | 2.49% (active) | 40.2% | 66.2% | 32.1% | 54.9% | 51.4% | 42.9% | 30.7% | 26.6% | 48.2% | 45.6% | 48.5% | 65.7% | 41.1% | 77.8% | 
16 | CNc1nnc2n(-c3ccccc3)c(=O)c3cnn(-c4ccccc4)c3n12 | 102% | 85.7% | 131% | 103% | 98.2% | 96.1% | 78.8% | 83.5% | 95.7% | 79.1% | 76.2% | 51.3% | 73.1% | 110% | 71.4% | 62.7% | 100% | 82.6% | 103% | 
